High-throughput results as filed in PubChem.
HttQ103 aggreg: inhibitors of mutant huntingtin aggregate formation in PC12 cells; Potency, µM (highest dose often 46.1 µM), for the others: top-dose activity change, negative = inhibition, most hits filed as inhibitors; PC12 HttQ103-GFP aggregates, Acumen cytometry, 40 h; actives 1.1% (n = 220,000); further: on the % scale 0 is the no-effect control and ±100 the full control effect; nearly all actives have a fitted effect of over 60% in size
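Multiplexed with ATP-based cell death, this channel scores GFP aggregates in PC12 cells expressing inducible HTTex1-Q103-GFP. Induction used 100 nM tebufenozide; compounds were tested in concentration series.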
HTT ATP protect: cytoprotection in Huntington HTT-Q103 PC12 cell model; Potency, µM (highest dose often 56.4 µM), inactives show cytoprotection (ATP increase), hits mostly activators; actives 0.14% (n = 230,000); PC12 HTT-Q103 induced, cytoprotection, ATP luminescence, 40 h; AID 1471; further: % of control where 0% means no effect; nearly all actives have a fitted effect of over 45% in size
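Compounds added alongside 100 nM tebufenozide, which induces toxic Q103 huntingtin exon 1-GFP in stable PC12 cells; surviving cells quantified by luminescent ATP measurement. Medium: phenol red-free DMEM, 5% equine and 5% calf serum.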
Lamin A splicing: modulators of lamin A splicing; actives 0.01% (n = 200,000); HeLa LMNA splicing GFP/RFP minigene ratio, 48 h; Potency, µM (top dose mostly 46.1 µM), inactives show at the top dose ratio change, negative = inhibition, actives largely listed as inhibitors; active means well fitted inhibition curve with a large enough effect in the signal ratio, with a control signal flat, not every such curve was filed as active; inconclusive means small, poorly fitted or top-dose-only effect, or effect the other way, or a change in a side signal; the % refers to the signal ratio; further: on the % scale 0 is the no-effect control and ±100 the full control effect
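Read-out is the ratio of GFP to DsRed2 object intensity, acquired by 488 nm laser-scanning cytometry on HeLa lamin A-EGFP minigene reporter cells. Compound incubation 48 hrs at 37 °C in Opti-MEM with 2% FBS; DMSO 0.5% final.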
KinaseGlo FLuc: Kinase-Glo luciferase inhibition (counter-screen) | Kinase-Glo luciferase, ATP luminescence, 8 min | Potency, µM (series often up to 38.3 µM), for the others: at the highest dose activity change, negative = inhibition, actives largely listed as inhibitors | actives 0.28% (n = 200,000); further: on the % scale 0 is the no-effect control and ±100 the full control effect; nearly all actives have a fitted effect of over 60% in size
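Compound is pinned into ATP-containing buffer (10 uM ATP, imidazole pH 7.2, 7 mM MgCl2). Kinase-Glo luciferase reagent is then added. Light output is recorded following an 8-min room-temperature incubation.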
HPGD inh: blocks human HPGD enzyme activity; purified HPGD, NADH fluorescence kinetic, PGE2 substrate; actives 4.3% (n = 150,000); Potency, µM, for the others: at the top dose activity change, negative = inhibition, actives largely listed as inhibitors; P15428; active means well fitted inhibition curve with a large enough effect, not every such curve was filed as active; inconclusive means small, poorly fitted or top-dose-only effect, or another doubt; inactive means no such curve, though single readings can be large or run the other way; further: on the % scale 0 is the no-effect control and ±100 the full control effect
Target sequence (P15428 whole entry, looked up): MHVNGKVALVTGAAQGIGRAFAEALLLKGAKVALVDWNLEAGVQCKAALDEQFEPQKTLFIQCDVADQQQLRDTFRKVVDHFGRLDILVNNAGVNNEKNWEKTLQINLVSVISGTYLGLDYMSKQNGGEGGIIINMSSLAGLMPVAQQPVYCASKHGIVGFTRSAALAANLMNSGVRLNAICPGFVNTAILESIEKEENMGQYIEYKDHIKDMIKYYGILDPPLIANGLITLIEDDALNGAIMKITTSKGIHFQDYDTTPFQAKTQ
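NADH formation kinetics: reaction with 30 uM PGE2 and 1 mM NAD+ (final), 20 nM enzyme, Tris-HCl pH 8 with Tween 20, after 15 min compound preincubation at room temperature. Fluorescence change, last versus first of five reads.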
ALDH1A1 inh: blocks purified human ALDH1A1 activity; actives 7.3% (n = 220,000); P00352; Potency, µM (highest dose often 75.3 µM), for the others: top-dose activity, negative = inhibition, usual class: inhibitors; Purified ALDH1A1, NADH fluorescence, propionaldehyde substrate; AID 1030; active means well fitted inhibition curve with a large enough effect, not every such curve was filed as active; inconclusive means small, poorly fitted or top-dose-only effect, or another doubt; inactive means no such curve, though single readings can be large or run the other way;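 further: plate controls were no enzyme wells and a reference inhibitor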
Target sequence (P00352 whole entry, looked up): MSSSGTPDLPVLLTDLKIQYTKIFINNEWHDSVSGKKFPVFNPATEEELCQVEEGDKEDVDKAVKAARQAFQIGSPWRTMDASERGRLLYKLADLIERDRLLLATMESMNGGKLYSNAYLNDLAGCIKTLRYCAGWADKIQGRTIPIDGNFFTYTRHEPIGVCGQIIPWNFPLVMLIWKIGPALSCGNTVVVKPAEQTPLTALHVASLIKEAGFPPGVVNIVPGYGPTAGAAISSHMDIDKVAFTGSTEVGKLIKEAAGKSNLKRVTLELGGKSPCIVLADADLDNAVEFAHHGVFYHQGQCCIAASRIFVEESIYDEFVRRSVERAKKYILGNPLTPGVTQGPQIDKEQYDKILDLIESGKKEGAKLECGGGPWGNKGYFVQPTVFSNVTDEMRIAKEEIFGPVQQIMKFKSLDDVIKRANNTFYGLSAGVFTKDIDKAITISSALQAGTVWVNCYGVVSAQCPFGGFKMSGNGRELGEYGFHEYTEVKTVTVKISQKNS
* = called active by the depositor; ? = inconclusive; . = no result given; ! = not confirmed by another sample; [ ] = remark or other dose. Shown are actives, neighbours in structure and some others; about 9% of the full set was active somewhere. Unless noted, the call rests on the fitted dose curve; in most records, active means well fitted curve in the direction sought with a large enough effect; inconclusive means small, poorly fitted or top-dose-only effect, or another doubt; inactive means no such curve, though single readings can be large; an effect the other way counts as inactive or inconclusive. Potency means the concentration at half of the fitted maximal effect.

SMILES	HttQ103 aggreg	HTT ATP protect	Lamin A splicing	KinaseGlo FLuc	HPGD inh	ALDH1A1 inh
O=C(Cn1cnc([N+](=O)[O-])c1)NCc1ccc(F)cc1	-3.1%	-8.9%	14.2%	-2.1%	-2.3%	-1.5%
CNc1ccc(Br)cc(C(=O)/C=C/c2ccc3c(c2)OCO3)c1=O	2.1%	-37.4%	?	-6.8%	15.8µM*	6.31µM*
S=C(Nc1cccc(Cl)c1Cl)Nn1cnnc1	9.1%	-9.1%[10 µM]	-5.3%	0.4%	25.1µM*	2.82µM*
Cc1cc(C)c(C)c(S(=O)(=O)N2CCN(C(=O)c3cc(=O)[nH]c4ccccc34)CC2)c1C	?	-38.3%	?	-0.4%	-6.5%	14.1µM*
COc1ccc(NC(=O)c2ccc(F)cc2)cc1S(=O)(=O)Nc1cc(C)ccc1Br	-22.6%	-10.9%[10 µM]	?	-2.0%	-12.1%	6.5%
O=C(c1ccco1)N1CCN(c2nc(C(F)(F)F)nc3c2nnn3Cc2ccccc2)CC1	?	34.6%[10 µM]	?	-1.9%	?	14.1µM*
CCCCNC(=O)COC(=O)c1cc(Br)ccc1Cl	?	35.3%[10 µM]	-7.5%	-0.1%	?	6.8%
Cc1c(C(=O)c2ccccc2)c2ccccn2c1CCc1ccccn1	9.8%	-39.7%	?	-1.2%	.	11.2µM*
Nc1nc(-c2ccc([N+](=O)[O-])cc2)cs1	-5.8%	0.3%[10 µM]	-4.5%	.	.	-6.3%
Cc1c(Cc2ccccc2)sc(N)c1C(N)=O	5.0%	-1.5%	4.6%	1.4%	28.2µM*	15.8µM*
CCOC(=O)c1nc(Nc2ccc(Cl)cc2)c2c(C)noc2n1	.	.	4.8%[46 µM]	.	.	.
O=C(O)CC1(CC(=O)Nc2ccc(Oc3cccc(C(F)(F)F)c3)nc2)CCCC1	-6.9%[9.22 µM]	6.8%[10 µM]	.	.	.	7.94µM*
COCCCNC(=O)C1CCN(C(=O)c2cc3sccc3n2Cc2ccc(F)cc2)CC1	-1.5%	7.5%[10 µM]	-4.1%	-3.6%	-0.6%	10µM*
N[C@H](C(=O)O)[C@H](O)C(=O)O	.	-12.4%	-16.3%	-1.5%	-14.2%	8.7%
COc1ccc(C(=O)Oc2cc(N)n(S(=O)(=O)c3ccccc3)n2)cc1	?	0.708µM*	.	-0.7%	.	6.9%
CN(C(=O)CN1CCC(NC(=O)C2CCCCC2)CC1)C1CCCCC1	3.1%	-5.7%	-12.0%	0.9%	-3.4%	?
Cn1c(CNC(=O)c2ccccc2F)nnc1SCC(=O)N1CCN(c2ccccc2)CC1	8.5%	-94.7%	29.1%[46 µM]	-2.0%	.	?
CC(Oc1ccccc1F)C(=O)/C=C/N(C)C (centres undefined)	4.9%	3.3%	?	-0.9%	28.2µM*	18.7%
Cc1oc2ncn(CC(C)C)c(=O)c2c1C(=O)NCCCN(Cc1ccccc1)C(C)C	.	.	-3.8%[46 µM]	.	.	.
COC(=O)c1ccc(C(/C=C/[C@@H](C)C(=O)NCc2cc(C)n(C)n2)NC(=O)OCc2ccccc2)cc1 (some centres undefined)	.	-43.6%	.	-2.6%	-16.8%	?
O=C1CCCC(O)=C1Sc1ccccc1C(=O)O	10.6%[9.22 µM]	-36.5%	.	-0.8%	.	-4.5%
Cc1[nH]n(-c2ccccc2)c(=O)c1/C=N/NC(=O)c1cccc([N+](=O)[O-])c1	5.62µM*	-64.0%[10 µM]	?	-5.9%	-14.7%	3.9%
CC1CCN(c2ccc(NC(=O)Cc3ccccc3)cc2)CC1	5.0%[9.22 µM]	9.5%[10 µM]	.	.	.	5.5%
COc1ccc2nc(NC(=O)CSc3nnc(N)s3)sc2c1	-9.5%	-1.4%[10 µM]	-10.1%	-0.4%	-11.8%	1.7%
COc1ccc(/C=C/C(=O)c2ccc(O)cc2)cc1COc1ccc(F)cc1	1.8%	-14.0%	?	.	.	?
SMILES	HttQ103 aggreg	HTT ATP protect	Lamin A splicing	KinaseGlo FLuc	HPGD inh	ALDH1A1 inh
Cc1ccc(C(c2nnnn2Cc2cccs2)N2CCN(C(=O)c3ccco3)CC2)cc1 (centres undefined)	25.6%	23.9%[10 µM]	-7.7%	1.1%	9.9%	4.47µM*
CCC(C(=O)Nc1sc(C(N)=O)c(C)c1C(=O)OC)c1ccccc1 (centres undefined)	-7.3%	-59.3%	.	1.8%	.	12.6µM*
O=c1ccc2cc3c([nH]c4ccc(Br)cc43)oc-2c1O	-0.5%	-0.2%[10 µM]	-2.9%	-4.1%	15.8µM*	7.94µM*
COCCn1nnnc1CN(CCc1ccccc1)Cc1cc2ccc(C)cc2[nH]c1=O	32.5%	-13.8%[10 µM]	2.2%	1.0%	-3.7%	4.47µM*
CC(C)NC(=O)CN1CCN(c2ncccn2)CC1	-2.9%	-13.0%	2.3%	1.3%	-14.7%	28.2µM*
O=C(O)C1CC(=O)N(c2ccc(OCc3ccc(Cl)cc3Cl)cc2)C1 (centres undefined)	2.8%	-32.6%	0.8%	20.1%	14.1µM*	1.4%
CCN(Cc1ccncc1)Cc1c(O)ccc2ccccc12	36.9%	.	.	0.9%	.	10µM*
CCCn1c(O)c(C=Nc2ccccc2)sc1=S	11.7%[9.22 µM]	-1.1%[10 µM]	-3.6%[46 µM]	0.1%	.	14.1µM*
COc1cc(/C=C2\SC(=N)N(c3ccc4c(c3)OCO4)C2=O)cc(OC)c1O	26.2%	.	-2.2%	0.5%	3.98µM*	8.8%
CCNc1ccc(Br)cc(C(=O)/C=C/c2ccc(Cl)cc2Cl)c1=O	30.1%	-13.2%[10 µM]	?	-3.6%	22.4µM*	?
CCCCS(=O)(=O)NC1=NCN(Cc2ccco2)CN1	-2.1%	24.0%	4.1%	0.3%	-11.3%	2.3%
CN(Cc1ccccc1)C(=O)[C@H](Cc1ccc2ccccc2c1)NC(=O)[C@@H]1CCCN1C(=O)Nc1ccccc1[N+](=O)[O-]	.	.	.	1.3%[39.9 µM]	-6.3%	-3.8%
CCN1C(=O)[C@H]2[C@H]3[C@H](O)[C@H](O)C/C(=N/OC/C=C(\C)CCC=C(C)C)[C@H]3CC[C@@H]2C1=O	.	?	.	.	.	0.8%[13.5 µM]
Cc1cccc(Cn2c(NCCO)nc3c2c(=O)n(C)c(=O)n3C)c1	?	-8.4%[10 µM]	?	5.9%	-15.2%	?
COc1ccc(N=C2NN=C(c3c(C)[nH]c4ccccc34)CS2)cc1	-8.1%	14.7%[10 µM]	?	1.8%	-22.8%	14.1µM*
O=C(Nc1cc(S(=O)(=O)N2CCCCC2)ccc1Cl)c1ccccc1NS(=O)(=O)c1ccc(F)cc1	3.16µM*	-67.3%[10 µM]	?	1.8%	?	?
CC(=O)c1ccc(N2CCN(C(=O)Nc3ccc(F)cc3F)CC2)cc1	-2.5%	-7.0%	-0.9%[46 µM]	8.7%	.	1.0%
CC(=O)N(Cc1cc2ccc(C)c(C)c2n2nnnc12)C1CCCC1	-5.7%	-1.1%	?	-4.9%	-11.5%	?
COc1ccccc1NC(=O)CSc1ccc2nnc(-c3ccc(C)cc3)n2n1	-16.9%[9.22 µM]	2.3%[10 µM]	.	.	.	-0.4%
CN(C)CCCCSC(=N)N	.	?	?	0.8%	2.1%	25.1µM*!
COc1ccc(C=O)cc1COc1ccc(F)cc1F	-2.0%[9.22 µM]	-32.7%	-9.3%	-0.8%	31.6µM*	8.91µM*
O=C(NCCc1ccc2c(c1)OCO2)C1CCN(S(=O)(=O)c2ccc(Cl)cc2)CC1	-14.9%	-13.0%[10 µM]	-1.1%	12.0%	-11.1%	-13.2%
CCn1c(=O)c(C(=O)NCCNCCO)c(O)c2ccccc21	-7.8%	-8.5%[10 µM]	-8.7%	-2.6%	-6.8%	-0.8%
